IEC-6 cytotox: cytotoxicity in IEC-6 intestinal epithelial cells, primary screen, cytotoxicity control for KLF5 inhibitor project, cell-based, luminescence. IEC-6 cytotoxicity, luminescence viability. inhibition, % at 5 µM. actives 0.78% (n = 290,000). AID 1825, 2009; in the data active means inhibition above about 22%;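 further: 0% = plate median of test compound wells and 100% = cytotoxic reference compound wells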
BaF3 tox: parental Ba/F3 cell viability inhibition, counter-screen for JAK2V617F inhibitor project, murine pro-B, CellTiter-Glo luminescence; CellTiter-Glo ATP luminescence; inhibition, % at 5.6 µM; actives 1.1% (n = 220,000);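 active means inhibition above a per-campaign cutoff, the mean inhibition of all tested compounds plus 3 SD, cut at about 27% in these data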;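 further: 0% = DMSO wells and 100% = JAK Inhibitor I control wells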
Ba/F3 V617F tox: reduced viability of JAK2V617F-dependent Ba/F3 cells, primary screen, JAK2V617F inhibitor project, cell-based, Ba/F3 EpoR-JAK2V617F, luminescence; ATP luminescence; inhibition, % at 5.6 µM; actives 1.1% (n = 220,000);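 active means inhibition above the campaign mean plus 3 SD over all tested compounds, cut at about 24% in these data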;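 further: cytokine-independent growth of Ba/F3 cells driven by EpoR plus mutant JAK2; 0% = DMSO-treated cells and 100% = JAK inhibitor I control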
KLF5 inh: KLF5 expression inhibitors, primary screen, DLD-1 cells, luminescence; actives 0.23% (n = 290,000); inhibition, % at 5 µM; DLD-1 KLF5 promoter-luciferase reporter;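 active means inhibition above a per-plate limit of that plate's mean compound inhibition plus 3 SD, cut at about 60% in these data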;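 further: 0% = DMSO wells and 100% = LY294002 at 200 µM; higher means less KLF5 promoter-driven luciferase light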
APP transl inh: inhibitors of APP translation via 5'UTR reporter, primary screen, APP 5'UTR luciferase, SH-SY5Y cells; SH-SY5Y APP 5'UTR-luciferase reporter, luminescence; inhibition, % at 2 µM; actives 0.82% (n = 190,000); AID 1285, 2008;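 active means inhibition above a set limit, derived from the sample mean plus 3 SD, cut at about 45% in these data; inconclusive means one replicate passes the limit while the other fails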
aSyn UTR inh: MLPCN primary screen, SNCA 5' untranslated region | alpha-synuclein 5'UTR reporter, inhibitor activity | inhibition, % (tested at 7.5 µM) | actives 0.82% (n = 300,000); in the data active means inhibition above about 60%; inconclusive means no clear call, values can overlap the other calls;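 further: H4 neuroglioblastoma cells stably carrying SNCA 5'UTR luciferase fusion; 0% = DMSO wells and 100% = positive control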
Numbers without * were called inactive; ? = inconclusive; / = no result given. In the library only some 2.2% were active in any assay of this set; here they are far more common.

SMILES | IEC-6 cytotox | BaF3 tox | Ba/F3 V617F tox | KLF5 inh | APP transl inh | aSyn UTR inh
O=C1/C(=C/c2ccc([N+](=O)[O-])cc2)CCC1C1CCCC1 (centres undefined) | 1 | / | / | -38 | / | -51
O=C(Nc1cccc(Cl)c1)Nc1cccc(C(=O)O)c1 | -6 | -2 | 0 | 6 | / | 55
COc1cc(C(=O)NNC(=S)NCc2ccco2)cc(OC)c1OC | 5 | 90* | 4 | 0 | -3 | 5
COc1ccc(C2=Nn3c(nnc3-c3ccncc3)SC2)cc1 | 3 | -1 | -6 | -14 | 3 | 8
O=C1CC(=O)Nc2cc(S(=O)(=O)N3CCN(c4ccc([N+](=O)[O-])cc4)CC3)ccc2N1 | 1 | / | / | -9 | / | -15
Cc1nc2cc(N3CCCCC3)c(NC(=O)c3ccncc3)cc2c(=O)n1Cc1ccc(Cl)cc1 | 1 | 0 | -4 | -17 | / | 62*
CCCCn1c(/C=N/Nc2nc3ccccc3[nH]2)nc2ccccc21 | 4 | 3 | 1 | -4 | 88* | -433
O=C1c2ccccc2S(=O)(=O)c2cc(N3CCN(c4ccccc4)CC3)ccc21 | / | / | / | / | / | -19
CCN(C(=O)COC(=O)c1ccccc1NCCO)c1cccc2ccccc12 | / | / | / | / | / | 9
COc1ccc(-c2nc(C(N)=O)c3[nH]c(=O)n(-c4cccc(Cl)c4)c3n2)cc1OC | 2 | 11 | 0 | -19 | -2 | 17
O=C(CSc1ncnc2nc[nH]c12)Nc1nnc(SCc2ccc(Cl)c(Cl)c2)s1 | 5 | 28* | 5 | 7 | -21 | -13
CCN(CC)c1ccc2cc(NC(=O)CCC(=O)O)c(=O)oc2c1 | 2 | 0 | -2 | 41 | 52* | 120*
CCCn1c(=O)c2ccccc2n2c(SCC(=O)N3CCc4ccccc4C3)nnc12 | 2 | 8 | 1 | 0 | 61* | 5
Cc1ccc2c(c1)N(C)/C(=C/c1cccc[n+]1CCO)S2 | -8 | / | / | -22 | / | -9
CC(=O)N1CCN(c2ccccc2NC(=O)c2ccc(C#N)cc2F)CC1 | 2 | 90* | 1 | -2 | 3 | -23
Cc1nn(C(=O)CCCn2cc([N+](=O)[O-])cn2)c(C)c1Cl | -6 | 6 | 0 | -19 | 0 | 3
CC(=O)c1ccc(NC(=O)CCS(=O)(=O)c2ccc3c(c2)n(C)c(=O)c(=O)n3C)cc1 | -2 | / | / | -4 | / | -4
O=[N+]([O-])c1ccc(Cl)cc1NCC1CCCO1 (centres undefined) | -4 | / | / | -22 | / | 11
O=C(Nc1ccccc1C(F)(F)F)N1CCN(c2ccccn2)CC1 | 5 | 89* | 0 | -11 | -10 | -4
COc1ccc(-c2c(C)nn3c(N4CCC(C(=O)NCCN(C)C)CC4)cc(C)nc23)cc1OC | -5 | 3 | 0 | 7 | 21 | -15
CCOc1ccc(NS(=O)(=O)c2cc(NC(=O)c3ccc(C)cc3)ccc2Cl)cc1 | 56* | 70* | 80* | 48 | 87* | 10
Cc1cccc(C)c1NC1=C(Cl)C(=O)OC1OC(C)C (centres undefined) | 0 | 2 | -2 | 6 | -1 | 8
CCOc1ccc(NC(=O)CCNC(=O)C2CCN(S(=O)(=O)c3ccccc3)CC2)cc1 | 4 | / | / | -9 | / | 8
Cc1ccc(CN=C(N)Nc2nc(C)cc(C)n2)cc1 | 48* | 77* | 81* | -23 | 71* | 117*
Brc1ccc(-c2cn3nc4c(nc3n2)CCCC4)cc1 | 8 | 2 | -2 | -103 | -186 | 93*
SMILES | IEC-6 cytotox | BaF3 tox | Ba/F3 V617F tox | KLF5 inh | APP transl inh | aSyn UTR inh
COc1ccc2c(c1)sc(=N)n2C | -1 | 69* | 58* | -23 | 6 | -6
Cc1c(C(=O)N/N=C/c2ccccc2)[nH]c2ccc(Cl)cc12 | 7 | 4 | 4 | -33 | 52* | -61
CCCCOc1ccc(/C=C/C(=O)Nc2ccc([N+](=O)[O-])cc2C)cc1 | 0 | 4 | 1 | -24 | -8 | -11
O=C(/C=C/c1cccc(Cl)c1)c1ccc([N+](=O)[O-])o1 | / | / | / | / | / | 91*
Cc1ccc(C(=O)O/N=C/c2c(N3CCOCC3)n(C)c3ccccc23)cc1 | -4 | 3 | -3 | 8 | 70* | 77*
Cc1cccc(C)c1N=C1SC(CC(=O)Nc2c(C)cccc2C)C(=O)N1CCc1ccccn1 (centres undefined) | 8 | 12 | 5 | -9 | 6 | 67*
Cc1nn(C(=O)C(C)N2C(=O)c3ccccc3C2=O)c(C)c1Br (centres undefined) | -4 | 94* | -1 | -14 | -3 | -15
Cc1c(C(=O)C(=O)N2CC=C(c3ccccc3)CC2)c2ccccc2n1C | 47* | 28* | 77* | 38 | 82* | 55
COCC1CCN(Cc2c(C(=O)N3CCc4ccccc4C3)nc3ccc(Cl)cn23)C1 (centres undefined) | -7 | / | / | 3 | / | 12

Screening results (PubChem BioAssay)
